For seven compounds, Potency and outcome results are on record in PubChem BioAssay (Tox21).

Structures are written as SMILES. Where “and” joins values, the source holds several entries; their conditions need not be identical. Equal values may be shown once. Records with an inconclusive call do not appear. Where a structure was tested more than once in an assay, its records may differ in their call. Calls of active or inactive are those of the source. Unless noted, calls come from the whole dose curve; as a rule, active = well fitted curve in the direction sought with a large enough effect in the repeat runs; inconclusive = weak or mixed curves; inactive = no such curve, though single readings can be large; an effect the other way counts as inactive or inconclusive.

Assay [1] can be described thus: A CellTox Green Cytotoxicity Assay to monitor cytotoxicity in HEK293 cells - 32 hour (AID 1224881). Note: nearly all actives have a fitted effect of over 40% in size. Note: potency is the fitted concentration of half-maximal effect. In outline:
(§1)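 Homogeneous no-lysis format: HEK293 cell suspension mixed with CellTox Green reagent, seeded, incubated 5 h at 37 C/5% CO2, then dosed by pintool with compound in DMSO.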

Assay [2] in a line: A CellTox Green Cytotoxicity Assay to monitor cytotoxicity in HepG2 cells - 0 hour (AID 1224882). Note: nearly all actives have a fitted effect of over 35% in size. Note: potency is the fitted concentration of half-maximal effect. In outline: (§2)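 Fluorescent DNA-binding dye, 600 HepG2 cells/well, 5 h preincubation then compound in DMSO; same plates read at 0–40 h, 37 C.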
Assay [3] can be described thus: A CellTox Green Cytotoxicity Assay to monitor cytotoxicity in HepG2 cells - 32 hour (AID 1224883). Note: nearly all actives have a fitted effect of over 50% in size. Note: potency is the fitted concentration of half-maximal effect. The essentials:
as §2

Assay [4] can be described thus: A CellTox Green Cytotoxicity Assay to monitor cytotoxicity in HEK293 cells - 8 hour (AID 1224884). Note: nearly all actives have a fitted effect of over 35% in size. Note: potency is the fitted concentration of half-maximal effect. In outline:
as §1

The nature of assay [5]: qHTS RealTime-Glo MT Cell Viability Assay in HepG2 cells - 16 hour (AID 1224885). Note: nearly all actives have a fitted effect of over 50% in size. In outline:
(§3)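 Cells + NanoLuc/prosubstrate dispensed (600 cells/well) → 5 h at 37 C/5% CO2 → compounds in DMSO transferred → 40 h incubation at 37 C, luminescence read at 0, 8, 16, 24, 32, 40 h.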
Background: Quantitative high-throughput screening tests each substance at several concentrations.

A short description of assay [6]: qHTS RealTime-Glo MT Cell Viability Assay in HEK293 cells - 24 hour (AID 1224886). Note: top concentration of the series differs between compounds; nearly all actives have a fitted effect of over 50% in size. In outline:
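Tox21 10K qHTS, HEK293, 600 cells/well, RealTime-Glo reagent co-dispensed with cells; 5 h preincubation, compound by pintool, 37 C, luminescence at 0–40 h.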

Assay [7] can be described thus: qHTS RealTime-Glo MT Cell Viability Assay in HEK293 cells - 8 hour (AID 1224887). Note: nearly all actives have a fitted effect of over 50% in size. Note: potency is the fitted concentration of half-maximal effect. The essentials: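 Measured as luminescence from the same continuously cultured HEK293 wells at successive time points (0, 8, 16, 24, 32, 40 h) after compound addition. Reagent present from seeding; dosing at 5 h; incubation 37 C.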
A short description of assay [8]: A CellTox Green Cytotoxicity Assay to monitor cytotoxicity in HEK293 cells - 16 hour (AID 1224888). Note: nearly all actives have a fitted effect of over 35% in size. Note: potency is the fitted concentration of half-maximal effect. In outline: as §1
A short description of assay [9]: qHTS RealTime-Glo MT Cell Viability Assay in HepG2 cells - 0 hour (AID 1224889). Note: nearly all actives have a fitted effect of over 50% in size. Note: potency is the fitted concentration of half-maximal effect. The essentials: as §3
A short description of assay [10]: A CellTox Green Cytotoxicity Assay to monitor cytotoxicity in HepG2 cells - 8 hour (AID 1224890). Note: nearly all actives have a fitted effect of over 45% in size. Note: potency is the fitted concentration of half-maximal effect. In outline: as §2
Assay [11] can be described thus: qHTS assay to identify small molecule antagonists of the estrogen receptor alpha (ER-alpha) signaling pathway using the BG1 cell line in the presence of 0.1 nM 17-beta-estradiol - cell viability counter screen (AID 1259241). Note: nearly all actives have a fitted effect of over 40% in size. In outline: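 Cytotoxicity counter-screen: live-cell protease activity measured by fluorescence (30 min reagent step) in the same wells. Cells were VM7Luc4E2 with endogenous ER-alpha and ERE-driven luciferase, treated 22 hr at 37C alongside 0.1 nM 17beta-estradiol final.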

Assay [12] in a line: qHTS assay to identify small molecule antagonists of the androgen receptor (AR) signaling pathway using the MDA cell line in the presence of 0.5 nM R1881 - cell viability counter screen (AID 1259242). Note: nearly all actives have a fitted effect of over 45% in size. Note: potency is the fitted concentration of half-maximal effect. In outline: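 Human breast carcinoma MDA-kb2 cells, cultured without CO2, receive compounds alongside 0.5 nM (final) R1881 agonist. After 16 hr at 37C, viability is taken as live-cell protease signal.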

In assay [13] the target is Estrogen receptor (Homo sapiens) (UniProt P03372). The experiment in a line: qHTS assay to identify small molecule antagonists of the estrogen receptor alpha (ER-alpha) signaling pathway using the BG1 cell line in the presence of 0.1 nM 17-beta-estradiol (AID 1259244). Note: nearly all actives have a fitted effect of over 50% in size. Note: potency is the fitted concentration of half-maximal effect. In outline:
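Seeding of stripped-serum-adapted VM7Luc4E2 cells, 24 h attachment, compound transfer, then 0.1 nM final 17beta-estradiol; after 22 h incubation, ONE-Glo reagent and luminescence reading.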

Assay [14] in a line: qHTS assay to identify small molecule HDAC inhibitors - cell viability counter screen (AID 1259365). In outline: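 CellTiter-Glo luminescence (30 min, room temperature) reported viability after a 2 h compound exposure at 37 C. Cells: wild-type HCT-116, 1,500 per well, seeded the night before.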
Assay [15] is described as follows: qHTS assay to identify small molecule agonists of the sonic hedgehog signaling (Shh) pathway - cell viability counter screen (AID 1259366). Note: nearly all actives have a fitted effect of over 50% in size. Note: potency is the fitted concentration of half-maximal effect. In outline:
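Cytotoxicity counter screen: CellTiter-Fluor reagent added after 23 h compound exposure, then 1 h at 37C and fluorescence read. Cells were 3T3 Gli1-Luc, seeded 2,000 per well and dosed 4 h post-plating.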

The nature of assay [16]: qHTS assay to identify small molecule antagonists of the sonic hedgehog signaling (Shh) pathway - cell viability counter screen (AID 1259367). Note: nearly all actives have a fitted effect of over 55% in size. Note: potency is the fitted concentration of half-maximal effect. The essentials: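 Cytotoxicity was assessed in parallel with Shh reporter activity by measuring live-cell protease fluorescence (CellTiter-Fluor) in NIH/3T3 cells stably carrying Gli1-Luc, treated with compound under conditioned medium stimulation for 23 hr plus 1 hr reagent incubation.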

A short description of assay [17]: qHTS assay to identify small molecule agonists of the sonic hedgehog signaling (Shh) pathway (AID 1259368; calls by dose curve;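 note: NIH/3T3-derived 3T3Gli1-Luc cells carrying a stable Gli1-driven firefly luciferase reporter; series mostly up to about 92 µM; nearly all actives have a fitted effect of over 15% in size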). The essentials: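 Stable NIH/3T3 Gli1-Luc reporter clone; 24 hr cpd exposure after a 4 hr settling period; luminescence endpoint.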
A short description of assay [18]: qHTS assay to identify small molecule phospholipidosis (PLD) inducers (AID 1259344; active = well fitted curve in the direction sought with a large enough effect; an effect the other way counts as inactive or inconclusive). The essentials:
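Cells (HepG2, 900 per well) attach for 4 h, receive LipidTOX Red and compound together, incubate 24 h at 37 C, are fixed 30 min with paraformaldehyde/Hoechst, then imaged at one site per well.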

The nature of assay [19]: qHTS assay to identify small molecule antagonists of the sonic hedgehog signaling (Shh) pathway (AID 1259369; calls by dose curve; note: nearly all actives have a fitted effect of over 45% in size; note: potency is the fitted concentration of half-maximal effect). The essentials:
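Gli1 transcriptional reporter (firefly Luc) in NIH/3T3 background, conditioned-medium activated. 24hr exposure, luminescence endpoint.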

Assay [20] is described as follows: qHTS assay to identify small molecule HDAC inhibitors (AID 1259364).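 Note: wild-type HCT-116 cells with endogenous class I/II HDAC activity; top concentration of the series differs between compounds; nearly all actives have a fitted effect of over 45% in size.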 The essentials: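 After a 2 hr compound incubation (37C, 5% CO2), HCT-116 cells seeded at 1,500/well the day before received HDAC-Glo reagent; signal read as luminescence after 30 min at room temperature.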

Sequence of Estrogen receptor (Homo sapiens) (P03372 whole entry, looked up): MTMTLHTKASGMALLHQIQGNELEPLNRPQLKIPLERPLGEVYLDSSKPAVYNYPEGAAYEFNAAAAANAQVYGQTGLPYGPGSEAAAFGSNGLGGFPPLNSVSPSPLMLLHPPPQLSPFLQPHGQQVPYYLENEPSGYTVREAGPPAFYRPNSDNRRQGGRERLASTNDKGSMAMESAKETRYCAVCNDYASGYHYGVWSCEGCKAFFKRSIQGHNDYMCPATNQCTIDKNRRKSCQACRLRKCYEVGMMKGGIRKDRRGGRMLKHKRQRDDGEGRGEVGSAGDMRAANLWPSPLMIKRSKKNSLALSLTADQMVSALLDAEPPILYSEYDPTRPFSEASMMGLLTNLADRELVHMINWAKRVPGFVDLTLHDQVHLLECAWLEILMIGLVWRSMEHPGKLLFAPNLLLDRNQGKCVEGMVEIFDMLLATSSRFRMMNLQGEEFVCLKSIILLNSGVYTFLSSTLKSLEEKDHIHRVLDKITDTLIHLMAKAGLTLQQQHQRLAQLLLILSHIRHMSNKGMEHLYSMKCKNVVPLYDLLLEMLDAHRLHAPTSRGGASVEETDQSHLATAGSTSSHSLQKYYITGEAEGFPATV

Regarding `CCCCOCCOP(=O)(OCCOCCCC)OCCOCCCC`, the Potency entry in [1], in [2], in [3], in assay [4], in assay [5] and in assay [6] was “inactive” each time. The Potency entry in [7], in assay [8], in assay [9], in [10], in assay [11] and in [12] was “inactive” throughout. In addition, the Potency entry in [13], in [15], in assay [16] and in assay [17] was “inactive” in each case. In assay [14], the call was inactive.

In the case of `CC1(C)C(C=C(Cl)Cl)C1C(=O)OC(C#N)c1cccc(Oc2ccccc2)c1` (stereo not drawn), the Potency entry in assay [1], in assay [2], in assay [3], in [4], in assay [5] and in [6] was “inactive” throughout. Also, the Potency entry in assay [7], in assay [8], in assay [9], in assay [10], in assay [11] and in [12] was “inactive” in each case. The Potency entry in [13], in assay [15], in [16], in assay [17] and in assay [19] was “inactive” throughout. Besides, the outcome in [18] and in assay [14] was inactive.

For the compound `CCOC(=S)S`, the Potency entry in [1], in [2], in assay [3], in assay [4], in assay [5] and in assay [6] was “inactive” throughout. Also, the Potency entry in assay [7], in assay [8], in assay [9], in assay [10], in assay [11] and in assay [12] was “inactive” each time. Further, the Potency entry in [20] and in assay [17] was “inactive” each time. Besides, in assay [14], the outcome was inactive. The Potency in assay [15] was 38.6 µM (active) and 20.6 µM (active); in [16], 30.6 µM (active) and 25.9 µM (active); in [19], 10.9 µM (active) and 13 µM (active).

Regarding `Oc1cc(Cl)ccc1Cl`, the Potency entry in [1], in assay [2], in assay [3], in assay [4], in assay [5] and in [6] was “inactive” each time. The Potency entry in [7], in assay [8], in assay [9], in [10], in assay [11] and in assay [12] was “inactive” each time. Also, the Potency entry in assay [20], in assay [15], in assay [16], in assay [17] and in [19] was “inactive” each time. Moreover, in assay [14], the compound was called inactive.

Consider `CC(C)(OOC(C)(C)c1ccccc1)c1ccccc1`, for which the Potency in assay [1] was 24.2 µM (active) and 49 µM (active); in [8], 43.6 µM (active). Besides, the Potency result in assay [2], in assay [3], in assay [4], in assay [5], in assay [6] and in assay [7] was “inactive” each time. The Potency result in assay [9], in assay [10], in assay [11], in [12], in assay [20] and in assay [15] was “inactive” each time. The Potency result in [16], in assay [17] and in assay [19] was “inactive” throughout. Also, the result in assay [14] was inactive.

With `Nc1ccc(Cl)cc1N`, the Potency in assay [1] was 21.9 µM (active); in [2], “inactive and 19.5 µM (active)”; in assay [3], “inactive and 23.2 µM (active)”; in assay [4], 24.5 µM (active); in assay [7], 40.4 µM (active); in assay [8], 24.5 µM (active). In addition, the Potency result in [10] is “inactive and 21.9 µM (active)”; in [19] it was “inactive and 30.6 µM (active)”. Moreover, the Potency entry in [5], in assay [9], in assay [11], in assay [12], in assay [15] and in assay [16] was “inactive” throughout. Besides, the outcome in assay [18] and in assay [14] was inactive.

For the compound `O=C(Nc1ccc(Br)cc1)c1cc(Br)cc(Br)c1O`, the Potency was 38.9 µM (active) and inactive in assay [1]; “inactive and 43.6 µM (active)” in assay [2]; 19.4 µM (active) and 27.5 µM (active) and 21.3 µM (active) in assay [3]; “inactive and 38.9 µM (active)” in assay [4]; 21.8 µM (active) in [9]; “inactive and 43.6 µM (active)” in assay [10]. Moreover, the Potency in assay [12] is 13.3 µM (active); in [13] it was 6.83 µM (active) and 10.9 µM (active); in [15], 30.5 µM (active); in assay [19] it was 13.7 µM (active) and 13.3 µM (active). Further, the Potency result in assay [5], in assay [6], in assay [7], in [11] and in assay [17] was “inactive” in each case. Further, the outcome in assay [18] and in assay [14] was inactive.
